Hit rate of the full screen: of about 400,000 compounds, about 2,100 (0.53%) were called active. Not shown: some 14% with an inconclusive outcome. How the calls were made is not given here. The list comes from a sample in which actives are over-represented; it also holds similar structures and randomly drawn compounds.
These molecules were tested against Ataxin-2 (Homo sapiens) (UniProt Q99700) (assay: qHTS for Inhibitors of ATXN expression.).
Ataxin-2 (Homo sapiens), sequence (Q99700 whole entry): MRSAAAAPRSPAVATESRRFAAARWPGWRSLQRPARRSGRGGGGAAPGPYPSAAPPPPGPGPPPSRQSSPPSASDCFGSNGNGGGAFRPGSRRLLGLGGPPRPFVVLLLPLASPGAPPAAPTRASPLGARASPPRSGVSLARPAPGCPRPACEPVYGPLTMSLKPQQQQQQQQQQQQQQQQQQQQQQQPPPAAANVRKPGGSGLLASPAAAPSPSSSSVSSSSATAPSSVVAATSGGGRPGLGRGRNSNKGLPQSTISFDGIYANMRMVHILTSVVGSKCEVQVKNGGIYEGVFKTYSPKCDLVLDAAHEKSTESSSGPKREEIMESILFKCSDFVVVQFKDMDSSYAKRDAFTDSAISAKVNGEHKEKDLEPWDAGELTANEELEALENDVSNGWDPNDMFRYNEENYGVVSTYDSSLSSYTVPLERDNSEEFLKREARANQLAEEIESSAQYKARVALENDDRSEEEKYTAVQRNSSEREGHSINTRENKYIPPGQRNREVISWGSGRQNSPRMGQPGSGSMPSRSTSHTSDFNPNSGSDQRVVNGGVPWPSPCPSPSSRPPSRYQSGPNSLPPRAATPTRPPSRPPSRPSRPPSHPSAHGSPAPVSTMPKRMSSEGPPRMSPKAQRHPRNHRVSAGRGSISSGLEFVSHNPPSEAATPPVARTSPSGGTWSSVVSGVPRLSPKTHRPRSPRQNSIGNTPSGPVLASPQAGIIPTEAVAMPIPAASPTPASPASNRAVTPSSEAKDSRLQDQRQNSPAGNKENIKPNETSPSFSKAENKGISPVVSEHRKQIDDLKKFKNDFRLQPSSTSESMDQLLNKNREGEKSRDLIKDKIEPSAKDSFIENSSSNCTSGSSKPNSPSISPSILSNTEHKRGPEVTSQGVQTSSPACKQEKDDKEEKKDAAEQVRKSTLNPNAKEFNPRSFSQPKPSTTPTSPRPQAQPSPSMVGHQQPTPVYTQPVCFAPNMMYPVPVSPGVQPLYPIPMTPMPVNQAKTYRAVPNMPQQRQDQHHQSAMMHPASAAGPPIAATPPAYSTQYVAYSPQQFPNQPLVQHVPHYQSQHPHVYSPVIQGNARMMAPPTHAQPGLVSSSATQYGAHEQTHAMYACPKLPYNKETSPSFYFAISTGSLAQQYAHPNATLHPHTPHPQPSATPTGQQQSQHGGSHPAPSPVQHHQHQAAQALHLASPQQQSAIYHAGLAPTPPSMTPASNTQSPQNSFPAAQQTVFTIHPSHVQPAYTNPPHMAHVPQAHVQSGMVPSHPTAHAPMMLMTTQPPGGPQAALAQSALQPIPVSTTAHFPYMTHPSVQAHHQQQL
Assay type: functional
With `C/C(=N\Nc1ccc([N+](=O)[O-])cc1)c1ccco1` the Potency was “inactive”.
`O=C(OCC(=O)N1CCN(c2ccc(F)cc2)CC1)c1cnc2ccccc2n1` was tested, and the Potency was “inactive”.
In the case of `Cc1ccc(NC(=O)CSc2cccc3cccnc23)c(C)c1`, the Potency is reported as 39.8 µM (active).
For `CCN(CC)c1ccc2cc(C(=O)Nc3ccccn3)c(=O)oc2c1`, the Potency was “inactive”.
In the case of `COC(=O)c1ccc(NC(=O)c2c(NCc3ccc(OC)c(OC)c3)sc3c2CCCC3)cc1`, the Potency is reported as 17.8 µM (active).
`Cc1cc(Nc2ccc(F)cc2)n2c(nc3ccccc32)c1C#N` was tested, and the Potency was “inactive”.
For `COCCNC(=O)c1c(N)n(/N=C/c2cccs2)c2nc3ccccc3nc12`, the Potency was “inactive”.
With `CC[C@@]1(O)C(=O)OCc2c1cc1n(c2=O)Cc2cc3c(CN(C)C)c(O)ccc3nc2-1` the Potency was “inactive”.
`Cc1cc(NC(=O)CSc2cn(C)c3ccccc23)no1` was tested, and the Potency was “inactive”.
For `COc1cccc2sc3ccc(NCc4ccc5c(c4)OCO5)cc3c(=O)c12`, the Potency was “inactive”.
With `COC(=O)c1ccc(-c2sc3nc(N4CCOCC4)c4c(c3c2N)CC(C)(C)OC4)o1` the Potency was “inactive”.
With `CC1=[N+](C)c2c(ccc3cccnc23)C1(C)C` the Potency was “inactive”.
For `COc1ccc(/C=C/C(=O)Nc2cccnc2)cc1OC`, the Potency was “inactive”.
In the case of `Cc1c(CCC(=O)NC2CC2)c(=O)oc2c(C)c(O)ccc12`, the Potency is reported as “inactive”.
With `Fc1ccc(CN2CCN(c3ncccn3)CC2)c(F)c1` the Potency was “inactive”.
In the case of `COc1ccc(S(=O)(=O)N(C)C[C@@H]2OCCCC[C@@H](C)Oc3ccc(NC(=O)NC(C)C)cc3C(=O)N([C@H](C)CO)C[C@@H]2C)cc1`, the Potency is reported as “inactive”.
For `CCOC(=O)c1cc2c(=O)n3ccccc3nc2n(CCCOC)/c1=N\C(C)=O`, the Potency was “inactive”.
`O=C(CCl)N(c1ccccc1)C1CCS(=O)(=O)C1` (configuration not stated) was tested, and the Potency was 17.8 µM (active).
In the case of `COc1cc(OC)c(N2CC(C(=O)Nc3cccc(C(=O)NC4CC4)c3)CC2=O)cc1Cl` (configuration not stated), the Potency is reported as “inactive”.
For `COc1ccc(CCNC2=CC(=O)N(c3ccc(F)cc3)C2=O)cc1`, the Potency was “inactive”.
For `CN(CCCC(=O)N1CCN(c2ncccn2)CC1)S(=O)(=O)c1ccc(F)cc1`, the Potency was “inactive”.
In the case of `COc1ccc(-c2cc(C(F)(F)F)n3ncc(C(=O)N4CCCCC4c4cccnc4)c3n2)cc1` (configuration not stated), the Potency is reported as “inactive”.
For `CC(=O)Nc1sc(C)c(C)c1C(=O)OCC(=O)NCc1ccc(Cl)cc1`, the Potency was “inactive”.
For `CSc1ccc(/C=C/c2ccc3cccc(O)c3n2)cc1`, the Potency was “inactive”.
For `CC(C)c1ccc(-n2nc3ccc(N)cc3n2)cc1`, the Potency was “inactive”.
For `N#Cc1c2c(c(NCCOCCO)n3c1nc1ccccc13)CCCC2`, the Potency was “inactive”.
With `CSc1nc(O)c(C(c2ccc(C)cc2)c2c(O)nc(SC)nc2O)c(O)n1` the Potency was “inactive”.
For `O=S(=O)(Nc1cccc(Cl)c1)c1ccc2[nH]c3c(c2c1)CCCCCC3`, the Potency was 31.6 µM (active).
`O=C(Nc1ccccc1)Nc1ccccc1C(=O)NCCCN1CCOCC1` was tested, and the Potency was “inactive”.
`CN(C)CCCN1c2ccc3ccccc3c2Sc2cccc(Cl)c21` was tested, and the Potency was 37.7 µM (active).
With `COc1ccc2c(c1)C(=NNc1ccc(C(=O)O)cc1)c1cc(OC)ccc1-2` the Potency was 22.4 µM (active).
For `O=C(NC1CCCCCC1)c1cc2c(=O)n3ccccc3nc2s1`, the Potency was “inactive”.
`O=c1c2ccccc2[nH]c2ccc(O)cc12` was tested, and the Potency was “inactive”.
With `Cc1ccc(-c2nnc(Nc3ccc4c(c3)OCO4)c3ccccc23)cc1S(=O)(=O)NC(C)C` the Potency was “inactive”.
In the case of `O=C(CCCCl)Oc1ccc2cc(-c3ccc4ccccc4n3)c(=O)oc2c1`, the Potency is reported as “inactive”.
In the case of `O=c1oc2ccccc2n1CCn1c2ccccc2c2nc3ccccc3nc21`, the Potency is reported as 44.7 µM (active).
For `Cn1c2ccccc2c2nnc(NN)nc21`, the Potency was “inactive”.
For `COc1ccc(-c2nc3c(-c4ccccc4)cnn3cc2C)cc1F`, the Potency was “inactive”.
`Cc1ccc(/C(=N/Nc2nc3ccccc3s2)C2=C(O)c3ccccc3C2=O)cc1` was tested, and the Potency was “inactive”.
In the case of `Cc1ccccc1CNC(=O)c1ccccc1NS(C)(=O)=O`, the Potency is reported as “inactive”.
In the case of `CCCc1nn(-c2ccc([N+](=O)[O-])cc2)c(O)c1/C=N/CCCn1ccnc1`, the Potency is reported as “inactive”.
With `CCOCCCn1c(=N)c(C(=O)NC2CCCCC2)cc2c(=O)n3ccccc3nc21` the Potency was “inactive”.
`COCCCn1c(=N)c(C(=O)NC2CCCCC2)cc2c(=O)n3cc(C)ccc3nc21` was tested, and the Potency was “inactive”.
`Cc1cc(O)c(C(=O)/C=C/c2ccc(Cl)cc2)c(=O)o1` was tested, and the Potency was “inactive”.
With `C=CC[C@H](CC(=O)N(CCO)Cc1ccccc1)C(=O)N[C@@H](COC(=O)[C@@H](CC=C)Cc1ccc(F)cc1)Cc1ccccc1` the Potency was 28.2 µM (active).
In the case of `Nc1cc(-c2ccccc2)nn1Cc1ccccc1`, the Potency is reported as “inactive”.
For `CCOC(=O)c1c(NC(=O)C(NCCN(C)C)c2ccccc2)sc2c1CCCC2` (configuration not stated), the Potency was 39.8 µM (active).
`Cc1nc2scc(-c3ccccc3)c2c(=O)n1N=C1C=CC(=O)C=C1` was tested, and the Potency was “inactive”.
In the case of `CCc1nc2ccc(C(=O)Nc3cccc(OC)c3)cn2c1N(CCC(C)C)CCN(C)C`, the Potency is reported as 14.1 µM (active).
`O=S(=O)(c1ccc(F)cc1)N(CC(O)Cn1c2ccccc2c2ccccc21)c1ccccc1` (configuration not stated) was tested, and the Potency was 22.4 µM (active).
In the case of `CCNc1nc(NCC)n2c(SC(C(=O)Nc3cc(Cl)cc(Cl)c3)c3ccccc3)nnc2n1` (configuration not stated), the Potency is reported as 39.8 µM (active).
For `COc1cc(NC(=O)c2oc3ccccc3c2C)ccc1NC(=O)c1ccco1`, the Potency was “inactive”.
With `Cc1ccc(C(=O)CC(=O)c2ccc(C)cc2O)cc1` the Potency was “inactive”.
In the case of `O=C(NN=C1CCCC1)c1[nH]c2ccc(Cl)cc2c1-c1ccccc1`, the Potency is reported as “inactive”.
For `N#C/C(=C(/O)C(Cl)(Cl)Cl)c1nc2ccccc2[nH]1`, the Potency was “inactive”.
`Cc1ccc(-c2csc3ncnc(Sc4nnc(CN5CCCCCC5=O)o4)c23)cc1` was tested, and the Potency was 39.8 µM (active).
In the case of `CCc1cc(=O)oc2c(C)c(O)c(CN3CCCCC3)cc12`, the Potency is reported as “inactive”.
In the case of `CN(C)CCCNc1cc(C(C)(C)C)nc2c(-c3ccc(Cl)cc3)cnn12`, the Potency is reported as 39.8 µM (active).
`CNC(=O)/C(C#N)=C/c1ccc(-c2nc3ccccc3s2)o1` was tested, and the Potency was “inactive”.
`Cc1ccccc1NC(=O)CN1C(=O)S/C(=C\c2ccc(-c3cc(C(=O)O)ccc3C)o2)C1=O` was tested, and the Potency was “inactive”.
In the case of `COCc1cc(C)nc(SCC(=O)Nc2nc(C)cs2)c1C#N`, the Potency is reported as “inactive”.
With `CC(C)n1nc(C(=O)NNC(=O)c2ccc(OC(F)F)cc2)c2ccccc2c1=O` the Potency was “inactive”.
For `CCN(CC)c1cc(C)c2cc(NC(=O)c3cccc(F)c3)ccc2n1`, the Potency was 39.8 µM (active).
With `CCO/C(O)=C1\C(C)=Nc2sc(C(=O)c3ccc(C)cc3)c(N)c2C1c1ccc(C(=O)OC)cc1` (configuration not stated) the Potency was “inactive”.
With `CC(C)c1ccc2[nH]c3c(c2c1)CCC/C3=N\NC(=O)c1ccncc1` the Potency was “inactive”.
With `COc1cccc(CNn2cnnc2)c1O` the Potency was “inactive”.
`CCN1CCN(Cc2c(O)ccc3c2O/C(=C\c2ccccc2)C3=O)CC1` was tested, and the Potency was “inactive”.
With `COc1cc(/C=N/NC(=O)c2ccccn2)cc2c1OCO2` the Potency was “inactive”.
`CCn1cc(C(=O)N2CCCC(N3CCN(c4cccc(C(F)(F)F)c4)CC3)C2)cn1` (configuration not stated) was tested, and the Potency was “inactive”.
In the case of `COc1ccc(C2C3=C(CCCC3=O)N(CC(=O)O)C3=C2C(=O)CCC3)cc1Cl`, the Potency is reported as “inactive”.
In the case of `Cc1ccc(CNc2nc(NCC3CC3)nc3ccsc23)c(C)c1`, the Potency is reported as 39.8 µM (active).
With `Cn1nnc(NC(=S)NC(=O)c2ccc3ccccc3c2)n1` the Potency was “inactive”.
For `CC(=O)Oc1ccc2cc(-c3ccccc3)c(=O)oc2c1`, the Potency was “inactive”.
In the case of `CCOC(=O)c1cc2c(=O)n3cccc(C)c3nc2n(CCOC)/c1=N\C(C)=O`, the Potency is reported as “inactive”.
`Cc1ccc(C(=O)OCC(=O)NCc2ccco2)cc1C` was tested, and the Potency was “inactive”.
With `CN(C)c1ccc(/C=N/N(CCO)C2=NS(=O)(=O)c3ccccc32)cc1` the Potency was “inactive”.
`C[C@@H]1CN([C@H](C)CO)C(=O)c2cccc(NC(=O)Nc3ccc(C(F)(F)F)cc3)c2O[C@H]1CN(C)S(=O)(=O)c1cccs1` was tested, and the Potency was 28.2 µM (active).
With `COc1c(CC=C(C)C)c(O)cc2oc(=O)c3c4ccc(O)cc4oc3c12` the Potency was “inactive”.
With `COc1ccc(C[C@H]2CN3C(=NC[C@@H]3Cc3ccccc3)N2CCNC(=O)c2ccc(C)c(Br)c2)cc1` the Potency was 22.4 µM (active).
`Cc1c(Cc2ccccc2)c(=O)oc2cc(O)cc(O)c12` was tested, and the Potency was “inactive”.
`CCN(CC)c1cc(C)c2cc(NC(=O)c3cc(OC)cc(OC)c3)ccc2n1` was tested, and the Potency was 35.5 µM (active).
With `Cn1nnnc1SCC1=C(C(=O)O)N2C(=O)C(NC(=O)Cn3nc(C(F)F)cc3C3CC3)C2SC1` (configuration not stated) the Potency was “inactive”.
For `O=C(/C=C/c1cccc([N+](=O)[O-])c1)n1cnc2ccccc21`, the Potency was 20 µM (active).
In the case of `COC(=O)c1ccc(C(=O)OC)c(NC(=O)Cc2cccs2)c1`, the Potency is reported as “inactive”.
In the case of `Cc1cc2n(n1)C(c1ccccc1)CC(c1ccc(Br)cc1)=N2` (configuration not stated), the Potency is reported as “inactive”.
For `COc1ccc(S(=O)(=O)N2CCOCC2)cc1NC(=O)COc1cccnc1[N+](=O)[O-]`, the Potency was “inactive”.
With `CCN(CC)CCCNC(=O)CSc1c2c(nc3cc(Cl)ccc13)CCCC2` the Potency was 28.2 µM (active).
`O=C(CSc1nnnn1C1CC1)N1CCN(c2ccc(O)cc2)CC1` was tested, and the Potency was “inactive”.
With `CCN1/C(=C/c2ccc3cc(C)ccc3[n+]2CC)Sc2cc(C)ccc21` the Potency was 10.6 µM (active).
`CNc1cc(C)c(C#N)c2nc3ccccc3n12` was tested, and the Potency was “inactive”.
In the case of `Nc1[nH]cnc2c(C3OC(CO)C(O)C3O)cnc1-2` (configuration not stated), the Potency is reported as 0.299 µM (active).
`CC(=O)C(=Cc1ccc(-c2ccccc2)cc1)C(=O)c1ccccc1` was tested, and the Potency was 28.2 µM (active).
With `CCN(CC)c1ccc(-n2nc3cc(C)c(NC(=O)c4ccccc4F)cc3n2)cc1` the Potency was “inactive”.
In the case of `COc1ccccc1Nc1nn2c(=O)c3ccc(C(=O)NCCC4=CCCCC4)cc3nc2s1`, the Potency is reported as 6.31 µM (active).
In the case of `O=C(CCCN1C(=O)/C(=C/c2ccccc2OC(F)F)SC1=S)Nc1cccnc1`, the Potency is reported as 20 µM (active).
In the case of `O=[N+]([O-])c1cc(S(=O)(=O)N2CCCCCC2)ccc1F`, the Potency is reported as 35.5 µM (active).
For `CN(Cc1ccccc1)S(=O)(=O)c1csc(C(N)=O)c1`, the Potency was “inactive”.
With `CC1=C(C(=O)OC(C)C)C(c2ccc(Cl)cc2)n2c(s/c(=C\c3ccc(OCC(=O)O)cc3)c2=O)=N1` (configuration not stated) the Potency was “inactive”.
With `O=C1C=CC(=O)N1c1ccc2c(c1)C(NC(=O)C(F)(F)F)c1ccccc1-2` (configuration not stated) the Potency was 25.1 µM (active).
`O=C(O)c1cc2cccc(S(=O)(=O)N3CCCCC3)c2cc1O` was tested, and the Potency was “inactive”.
In the case of `CCCn1c(=N)c(C(=O)NC2CCCC2)cc2c(=O)n3cccc(C)c3nc21`, the Potency is reported as “inactive”.
With `O=C(O)c1ccc(N/N=C/c2ccc(-c3cc(Cl)ccc3Cl)o2)cc1` the Potency was “inactive”.
`Brc1ccc(OCc2nnnn2-c2ccccc2)cc1` was tested, and the Potency was “inactive”.
For `CCN(CC)Cc1cc(O)c(CN(CC)CC)cc1O`, the Potency was “inactive”.
In the case of `Cc1ccccc1CN1CCN(Cc2cc3ccccc3o2)CC1CCO` (configuration not stated), the Potency is reported as 8.44 µM (active).
`OC(CN1CCN(C(c2ccccc2)c2ccccc2)CC1)c1ccc(Br)cc1` (configuration not stated) was tested, and the Potency was “inactive”.
`CN(C(=O)c1cccc(NC(=O)Cc2ccc(NC(=O)C3CCCN(C(=O)CCc4ccccc4)C3)cc2)c1)C1CCCCC1` (configuration not stated) was tested, and the Potency was 17.8 µM (active).

— ChEMBL document CHEMBL1201862, “PubChem BioAssay data set” (2004)
